Laboratory results taken from PubChem BioAssay.
Records with an inconclusive call do not appear. Activity calls are given as the source filed them.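 Rule for the calls, unless noted: active = normalized viability below 100% at a tested concentration; inactive = the rest.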

What was measured:
[1] = growth inhibition of DIPG glioma cells, dose response, cell-based, SU-DIPG-XVII, MIPE5.0, CellTiter-Glo, qHTS (AID 1347060; cut-off not given, nearly all actives have AC50 up to about 26 µM); conditions: SU-DIPG-XVII viability, CellTiter-Glo ATP luminescence
[2] = growth inhibition of DIPG glioma cells, dose response, cell-based, JHH-DIPG-1, MIPE4.0, CellTiter-Glo, qHTS (AID 1347062; cut-off not given, nearly all actives have AC50 up to about 27 µM); conditions: JHH-DIPG-1 viability, CellTiter-Glo ATP luminescence
[3] = growth inhibition of DIPG glioma cells, dose response, cell-based, SU-DIPG-IV, MIPE4.0, CellTiter-Glo, qHTS (AID 1347063; cut-off not given, nearly all actives have AC50 up to about 30 µM;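 note: compound exposure lasted 48 hours before the viability readout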); conditions: SU-DIPG-IV viability, CellTiter-Glo ATP luminescence
[4] = SU-DIPG-VI glioma cell viability, MIPE4.0 library, CellTiter-Glo luminescence, qHTS (AID 1347066; cut-off not given, nearly all actives have AC50 up to about 30 µM;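 note: cells exposed to compound for 48 hours before readout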); conditions: CellTiter-Glo ATP luminescence
[5] = JHH-DIPG-1 glioma cell viability, MIPE5.0 library, CellTiter-Glo luminescence, qHTS (AID 1347067; cut-off not given, nearly all actives have AC50 up to about 26 µM;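 note: cells exposed to compound for 48 hours before readout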); conditions: JHH-DIPG-1 glioma viability, CellTiter-Glo ATP luminescence
[6] = sensitizers of A549 cells to miR-34 induction, primary screen, imaging, A549 dox-inducible miR-34, nuclei and caspase counts (AID 1347080;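 active = compounds whose cell count with miR-34 switched on is under 0.7 times the count with it off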); conditions: A549 miR-34 inducible, Hoechst nuclei count, 48 h
[7] = modifiers of HSF1 nuclear foci, imaging, Selleck Cancer Library (AID 1347162; in the data active = plate-normalised HSF1 focus index below about 0.46); conditions: human cells, at 10 µM; SSMD: measured here: HSF1 foci SSMD mean; cell count: measured here: cell number; plate-normalised HSF1 focus index: stronger effect = lower value
[8] = survival rescue of mitochondrial mutant cells in low glucose, primary screen, MELAS cybrids, Rieske KO mouse fibroblasts, CellTiter-Glo (AID 1508586;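 active = mean z-score across replicates of 1.96 or higher in either the MELAS or the Rieske mutant cell line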;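 note: z relative to plate mean and SD of compound and empty wells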)
[9] = ovarian cancer cell viability with rucaparib, profiling panel, oncology-focused library, rucaparib conditional (AID 1508598); conditions: patient-derived ovarian cancer cells, CellTiter-Glo viability, 144 h, stronger effect = lower value
[10] = LFS_MB_P medulloblastoma growth inhibition, cell-based, chromothripsis tumors, cisplatin or BGB combos (AID 1671449; in the data active = inhibition above about 80%;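 note: cells exposed for 96 hours; 0% = vehicle DMSO and 100% = killing by high DMSO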); conditions: LFS_MB_P medulloblastoma cells
[11] = HDN33 neuroblastoma growth inhibition, cell-based, chromothripsis tumors, cisplatin or BGB combos (AID 1671450; in the data active = inhibition above about 80%;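 note: cells exposed to compound for four days; 0% = vehicle DMSO and 100% = cell killing by high DMSO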); conditions: HDN33 neuroblastoma cells, stronger effect = higher value
[12] = ICB984 medulloblastoma cell growth inhibition, synergistic combos for chromothripsis tumors, cisplatin or BGB combos (AID 1671451; call rule not given here;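 note: cells exposed for 96 hours before readout; 0% = vehicle DMSO and 100% = killing by high DMSO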); conditions: ICB984 medulloblastoma cells, drug combinations, stronger effect = higher value
[13] = HTB85 osteosarcoma cell growth inhibition, synergistic combos for chromothripsis tumors, BGB or cisplatin IC20 combos (AID 1671453; in the data active = inhibition above about 80%;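 note: cells exposed for 96 hours before readout; 0% = vehicle DMSO and 100% = high DMSO killing control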); conditions: HTB85 osteosarcoma cells, drug combinations, stronger effect = higher value
[14] = MDA-MB-436 breast carcinoma cell growth inhibition, synergistic combos for chromothripsis tumors, BGB or cisplatin combos (AID 1671458; call rule not given here;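 note: cells exposed for 96 hours; 0% = vehicle DMSO and 100% = killing by high DMSO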); conditions: MDA-MB-436 breast carcinoma growth inhibition, drug combinations, stronger effect = higher value
[15] = growth inhibition of BT084 medulloblastoma cells, cell-based, ICGC_MB145, cisplatin and BGB IC40 combos (AID 1671461; in the data active = inhibition above about 80%;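 note: cells exposed to drugs for 96 hours; 0% = vehicle DMSO and 100% = high DMSO full killing control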); conditions: drug combinations, stronger effect = higher value
[16] = growth inhibition of RCMB18 medulloblastoma cells, cell-based, cisplatin and BGB IC40 combos (AID 1671462; in the data active = inhibition above about 80%;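 note: cells exposed to compound for four days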); conditions: stronger effect = higher value
[17] = growth inhibition of CRL1545 osteosarcoma cells, cell-based, cisplatin and BGB IC20 combos (AID 1671464; in the data active = inhibition above about 80%;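 note: cells exposed to compound for 96 hours before readout; 0% = vehicle DMSO and 100% = high DMSO killing control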); conditions: stronger effect = higher value
[18] = measured here: with BGB IC20 combination, at 0.5 µM
[19] = measured here: with cisplatin IC20 combination, at 0.5 µM

O=C(O)[C@H](Cc1c[nH]c2ccccc12)N1C(=O)c2ccccc2C1=O
outcome [1]: inactive
outcome [2]: inactive
outcome [3]: inactive
outcome [4]: inactive
outcome [5]: inactive
fold change ([6]; stronger effect = lower value, cell number ratio, induced over uninduced): 0.96 (inactive)
fold change ([6]; measured here: relative caspase fold change +Dox/-Dox): 0.441
cell count ([6]; measured here: total cells with miR-34 induction, stronger effect = lower value): 7740
cell count ([6]; measured here: total cells without miR-34 induction): 8070
SSMD [7]: 2.52
cell count [7]: 7570
plate-normalised HSF1 focus index [7]: 1.16 (inactive)
z-score ([8]; MELAS cybrid survival, CellTiter-Glo 48 h, stronger effect = higher value): -0.375 (inactive)
z-score ([8]; Rieske KO mouse fibroblast survival, CellTiter-Glo 72 h): -0.075
viability ([9]; at 0.000305 µM, OCI-C5x cells, with rucaparib 10 µM, 100% = cells with rucaparib alone): 113% (inactive)
viability ([9]; at 0.000305 µM, OCI-C5x cells, without rucaparib): 103% (inactive)
viability ([9]; at 0.000305 µM, OCI-P5x cells, with rucaparib 20 µM, 100% = cells with rucaparib alone): 84.4% (active)
viability ([9]; at 0.000305 µM, OCI-P5x cells, without rucaparib): 85.2% (active)
viability ([9]; at 0.00122 µM, OCI-C5x cells, with rucaparib 10 µM, 100% = cells with rucaparib alone): 126% (inactive)
viability ([9]; at 0.00122 µM, OCI-C5x cells, without rucaparib): 108% (inactive)
viability ([9]; at 0.00122 µM, OCI-P5x cells, with rucaparib 20 µM, 100% = cells with rucaparib alone): 92% (active)
viability ([9]; at 0.00122 µM, OCI-P5x cells, without rucaparib): 93.9% (active)
viability ([9]; at 0.00488 µM, OCI-C5x cells, with rucaparib 10 µM, 100% = cells with rucaparib alone): 118% (inactive)
viability ([9]; at 0.00488 µM, OCI-C5x cells, without rucaparib): 117% (inactive)
viability ([9]; at 0.00488 µM, OCI-P5x cells, with rucaparib 20 µM, 100% = cells with rucaparib alone): 89.2% (active)
viability ([9]; at 0.00488 µM, OCI-P5x cells, without rucaparib): 93.1% (active)
viability ([9]; at 0.0195 µM, OCI-C5x cells, with rucaparib 10 µM, 100% = cells with rucaparib alone): 116% (inactive)
viability ([9]; at 0.0195 µM, OCI-C5x cells, without rucaparib): 115% (inactive)
viability ([9]; at 0.0195 µM, OCI-P5x cells, with rucaparib 20 µM, 100% = cells with rucaparib alone): 91% (active)
viability ([9]; at 0.0195 µM, OCI-P5x cells, without rucaparib): 97.2% (active)
viability ([9]; at 0.0781 µM, OCI-C5x cells, with rucaparib 10 µM, 100% = cells with rucaparib alone): 109% (inactive)
viability ([9]; at 0.0781 µM, OCI-C5x cells, without rucaparib): 117% (inactive)
viability ([9]; at 0.0781 µM, OCI-P5x cells, with rucaparib 20 µM, 100% = cells with rucaparib alone): 87.1% (active)
viability ([9]; at 0.0781 µM, OCI-P5x cells, without rucaparib): 98.7% (active)
viability ([9]; at 0.313 µM, OCI-C5x cells, with rucaparib 10 µM, 100% = cells with rucaparib alone): 115% (inactive)
viability ([9]; at 0.313 µM, OCI-C5x cells, without rucaparib): 119% (inactive)
viability ([9]; at 0.313 µM, OCI-P5x cells, with rucaparib 20 µM, 100% = cells with rucaparib alone): 63.7% (active)
viability ([9]; at 0.313 µM, OCI-P5x cells, without rucaparib): 54.2% (active)
viability ([9]; at 1.25 µM, OCI-C5x cells, with rucaparib 10 µM, 100% = cells with rucaparib alone): 110% (inactive)
viability ([9]; at 1.25 µM, OCI-C5x cells, without rucaparib): 116% (inactive)
viability ([9]; at 1.25 µM, OCI-P5x cells, with rucaparib 20 µM, 100% = cells with rucaparib alone): 91.1% (active)
viability ([9]; at 1.25 µM, OCI-P5x cells, without rucaparib): 105% (inactive)
viability ([9]; at 5 µM, OCI-C5x cells, with rucaparib 10 µM, 100% = cells with rucaparib alone): 114% (inactive)
viability ([9]; at 5 µM, OCI-C5x cells, without rucaparib): 124% (inactive)
viability ([9]; at 5 µM, OCI-P5x cells, with rucaparib 20 µM, 100% = cells with rucaparib alone): 87.9% (active)
viability ([9]; at 5 µM, OCI-P5x cells, without rucaparib): 107% (inactive)
inhibition ([10]; at 0.5 µM, stronger effect = higher value): -11.4% (inactive)
inhibition ([10]; measured here: combination with BGB IC20, at 0.005 µM): -13.3%
inhibition ([10]; measured here: combination with BGB IC40, at 0.005 µM): -16.5%
inhibition ([10]; measured here: combination with BGB IC40, at 0.05 µM): -16.7%
inhibition ([10]; measured here: combination with cisplatin, at 0.5 µM, stronger effect = higher value): -21.3%
inhibition ([10]; measured here: combination with cisplatin, at 5 µM, stronger effect = higher value): -30.6%
inhibition ([11]; BGB combo, at 5 µM): -27.5%
inhibition ([11]; at 0.5 µM): -36.3% (inactive)
inhibition ([11]; cisplatin combo, at 5 µM): -28.6%
inhibition [11, 18]: -35.8%
inhibition [11, 19]: -38.5%
inhibition ([11]; single agent, at 5 µM): -17%
inhibition ([12]; BGB IC20 combo, at 0.005 µM): 2.36%
inhibition ([12]; BGB IC40 combo, at 0.005 µM): -26.6%
inhibition ([12]; BGB IC40 combo, at 0.05 µM): 4.66%
inhibition ([12]; at 0.5 µM): -28.2% (inactive)
inhibition ([12]; cisplatin combo, at 0.05 µM): 1.23%
inhibition ([12]; cisplatin combo, at 0.5 µM): -24.8%
inhibition ([12]; cisplatin combo, at 5 µM): -12.9%
inhibition ([12]; measured here: 5 uM single agent, at 5 µM): 3.99%
inhibition ([13]; at 0.5 µM): -21.8% (inactive)
inhibition ([13]; measured here: with BGB IC20, at 0.5 µM): -19.3%
inhibition ([13]; measured here: with BGB IC20, at 5 µM): -13.7%
inhibition ([13]; measured here: with cisplatin IC20, at 0.5 µM): -26.1%
inhibition ([13]; measured here: with cisplatin IC20, at 5 µM): -16.9%
inhibition ([13]; single agent, at 5 µM): -18.1%
inhibition ([14]; at 0.5 µM): -15.2% (inactive)
inhibition ([14]; measured here: BGB combination, at 0.5 µM): -12%
inhibition ([14]; measured here: BGB combination, at 5 µM): -8.16%
inhibition ([14]; measured here: cisplatin combination, at 0.5 µM): -19.2%
inhibition ([14]; measured here: cisplatin combination, at 5 µM): -7.27%
inhibition ([15]; at 0.5 µM): -10.1% (inactive)
inhibition ([15]; cisplatin combination, at 0.5 µM): -26.2%
inhibition ([15]; cisplatin combination, at 5 µM): -3.75%
inhibition ([15]; measured here: BGB IC40 combination 0.05 uM, at 0.05 µM): -4.25%
inhibition ([15]; single agent, at 5 µM): -4.64%
inhibition ([16]; at 0.5 µM): -10.5% (inactive)
inhibition ([16]; cisplatin combo, at 5 µM): -5.73%
inhibition ([16]; measured here: BGB IC40 combination, at 0.05 µM): -15.4%
inhibition ([16]; measured here: combination with cisplatin, at 0.5 µM): -22.8%
inhibition ([16]; single agent, at 5 µM): -14.1%
inhibition ([17]; at 0.5 µM): -39.1% (inactive)
inhibition [17, 18]: -34.3%
inhibition [17, 19]: -43.9%
inhibition ([17]; single agent, at 0.05 µM): -29.1%
inhibition ([17]; single agent, at 5 µM): -40.2%
